Data reported in PubChem BioAssay AID1159580 (chemical genetic matrix, 2015).
Where “and” joins values, the source holds several entries; their conditions need not be identical. Equal entries are not always repeated. The whole screen tested about 5,500 compounds, of which about 2,000 (36%) were called active. Not shown: some 18% with an inconclusive outcome. Rule as the data show it: active = normalized growth mostly below about 0.91 (no sharp cut-off); inconclusive = no clear call, values can overlap the other calls; inactive = mostly above about 0.92. This is one part of the list.

Experiment: chemical genetic growth profiling, strain panel (AID 1159580);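 also: tested at 20 µM; growth read once vehicle control cultures reached saturation at 30 °C; 1 = growth at the plate median or of vehicle wells; lower values mean less growth of the strain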
Details: S. cerevisiae deletion strains, growth OD

Measured: normalized growth

Nc1c2c(nc3ccccc13)CCCC2O (stereo not drawn)
inactive: locus YAL021C, strain ccr4, stronger effect = lower value 1.01 | locus YAL026C, strain drs2, stronger effect = lower value 1.01 | locus YAL030W, strain snc1, stronger effect = lower value 1.01 | locus YAL040C, strain CLN3, stronger effect = lower value 1.05 | locus YBL061C, strain skt5, stronger effect = lower value 1.01 | locus YBR009C, strain hhf1, stronger effect = lower value 1 | locus YBR021W, strain FUR4, stronger effect = lower value 0.94 | locus YBR023C, strain chs3, stronger effect = lower value 1.01 | locus YBR171W, strain sec66, stronger effect = lower value 1 | locus YBR229C, strain ROT2, stronger effect = lower value 1.01 | locus YBR231C, strain swc5, stronger effect = lower value 0.998 | locus YBR279W, strain paf1, stronger effect = lower value 1.02 | locus YCL011C, strain gbp2, stronger effect = lower value 1.01 | locus YCL016C, strain dcc1, stronger effect = lower value 1 | locus YCL029C, strain bik1, stronger effect = lower value 0.974 | locus YCL061C, strain MRC1 (second series), stronger effect = lower value 1.01 | locus YCL061C, strain MRC1, stronger effect = lower value 1.03 | locus YCL069W, strain vba3, stronger effect = lower value 1.01 | locus YCR088W, strain abp1, stronger effect = lower value 1 | locus YDL005C, strain med2, stronger effect = lower value 1 | locus YDL035C, strain GPR1, stronger effect = lower value 0.994 | locus YDL040C, strain nat1, stronger effect = lower value 1.01 | locus YDL074C, strain BRE1, stronger effect = lower value 1.04 | locus YDL101C, strain DUN1, stronger effect = lower value 1.01 | locus YDL134C, strain PPH21, stronger effect = lower value 1.01 | locus YDL185W, strain tfp1, stronger effect = lower value 0.964 | locus YDL192W, strain arf1, stronger effect = lower value 0.987 | locus YDR001C, strain nth1, stronger effect = lower value 1.01 | locus YDR069C, strain doa4, stronger effect = lower value 1 | locus YDR101C, strain arx1, stronger effect = lower value 0.995 | locus YDR137W, strain rgp1, stronger effect = lower value 1.01 | locus YDR159W, strain sac3, stronger effect = lower value 0.997 | locus YDR162C, strain NBP2, stronger effect = lower value 0.985 | locus YDR195W, strain ref2 0.917 | locus YDR297W, strain sur2, stronger effect = lower value 1.01 | locus YDR318W, strain mcm21, stronger effect = lower value 0.982 | locus YDR334W, strain swr1, stronger effect = lower value 1.01 | locus YDR335W, strain msn5, stronger effect = lower value 1.01 | locus YDR363W, strain ESC2, stronger effect = lower value 1 | locus YDR388W, stronger effect = lower value 0.985 | locus YDR392W, strain spt3, stronger effect = lower value 0.902 | locus YDR502C, strain sam2, stronger effect = lower value 0.998 | locus YEL003W, strain gim4, stronger effect = lower value 1.01 | locus YEL037C, strain rad23, stronger effect = lower value 1.01 | locus YEL061C, strain CIN8 (second series), stronger effect = lower value 1.01 | locus YEL061C, strain CIN8, stronger effect = lower value 1.03 | locus YER002W, strain NOP16, stronger effect = lower value 1.01 | locus YER015W, strain faa2, stronger effect = lower value 1 | locus YER016W, strain bim1, stronger effect = lower value 0.991 | locus YER110C, stronger effect = lower value 0.981 | locus YER111C, strain swi4, stronger effect = lower value 1 | locus YER155C, strain BEM2 (second series), stronger effect = lower value 1 | locus YER155C, strain BEM2, stronger effect = lower value 0.994 | locus YER167W, strain BCK2, stronger effect = lower value 1 | locus YFR010W, strain ubp6, stronger effect = lower value 1 | locus YGL078C, strain dbp3, stronger effect = lower value 0.992 | locus YGL086W, strain mad1, stronger effect = lower value 1.01 | locus YGL167C, strain pmr1, stronger effect = lower value 1 | locus YGL173C, strain kem1, stronger effect = lower value 1.01 | locus YGL227W, strain vid30, stronger effect = lower value 0.995 | locus YGL240W, strain doc1, stronger effect = lower value 0.987 | locus YGL248W, strain PDE1, stronger effect = lower value 1.02 | locus YGL253W, strain hxk2, stronger effect = lower value 1 | locus YGR078C, strain PAC10, stronger effect = lower value 1.03 | locus YGR135W, strain pre9, stronger effect = lower value 0.979 | locus YGR229C, strain SMI1, stronger effect = lower value 1.02 | locus YGR252W, strain gcn5, stronger effect = lower value 0.998 | locus YHR013C, strain ard1, stronger effect = lower value 0.945 | locus YHR027C, strain rpn1, stronger effect = lower value 1.01 | locus YHR030C, strain SLT2, stronger effect = lower value 0.993 and 0.981 | locus YHR079C, strain IRE1 (second series), stronger effect = lower value 0.976 | locus YHR079C, strain IRE1, stronger effect = lower value 0.983 | locus YHR094C, strain hxt1, stronger effect = lower value 0.992 | locus YHR129C, strain ARP1, stronger effect = lower value 1 | locus YHR142W, strain chs7, stronger effect = lower value 1.03 | locus YHR200W, strain rpn10, stronger effect = lower value 0.973 | locus YIL066C, strain RNR3, stronger effect = lower value 1.02 | locus YIL073C, strain SPO22, stronger effect = lower value 0.912 | locus YIL125W, strain kgd1, stronger effect = lower value 0.996 | locus YIR030C, strain dcg1, stronger effect = lower value 0.979 | locus YJL092W, strain hpr5, stronger effect = lower value 1.03 | locus YJL095W, strain BCK1 (second series), stronger effect = lower value 1.01 | locus YJL095W, strain BCK1, stronger effect = lower value 1.05 and 0.988 | locus YJL115W, strain asf1, stronger effect = lower value 1 | locus YJL129C, strain trk1, stronger effect = lower value 1.05 | locus YJL134W, strain LCB3, stronger effect = lower value 0.996 | locus YJL154C, strain vps35, stronger effect = lower value 1.01 | locus YJL164C, strain tpk1, stronger effect = lower value 1.02 | locus YJL166W, strain qcr8, stronger effect = lower value 1.01 | locus YJL168C, strain set2, stronger effect = lower value 0.991 | locus YJL187C, strain SWE1 (second series), stronger effect = lower value 1.03 | locus YJL187C, strain SWE1, stronger effect = lower value 1.02 | locus YJR043C, strain POL32, stronger effect = lower value 1.02
